Values joined by “and” are separate entries in the source; they are usually repeats but may differ in a detail not shown here. Equal entries are not always repeated. Where two headings read alike, the source gives them in different places.
Assays:
[1] = system: T1, RSK2(Kin.Dom.2-C-terminal); settings: n = 1
T1 construct: gene RPS6KA3

[2] = system: T2, RSK3(Kin.Dom.1-N-terminal); settings: n = 1
T2 construct: gene RPS6KA2

[3] = system: T3, RSK3(Kin.Dom.2-C-terminal); settings: n = 1
T3 construct: gene RPS6KA2

[4] = system: T4, RSK4(Kin.Dom.1-N-terminal); settings: concentration: 1 μM, replicates: in singlicate; n = 1
T4 construct: gene RPS6KA6

[5] = system: T5, RSK4(Kin.Dom.2-C-terminal); settings: n = 1
T5 construct: gene RPS6KA6

[6] = system: S6K1; settings: n = 1
[7] = system: SBK1; settings: n = 1
[8] = system: SGK2; settings: concentration: 1 μM, replicates: in singlicate; n = 1
[9] = system: SGK3; settings: n = 1
[10] = system: SGK; settings: concentration: 1 μM, replicates: in singlicate; n = 1
[11] = concentration: 1 μM, replicates: in singlicate
[12] = concentration: 1 μM,replicates: in singlicate, 1 µM
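Further: KINOMEscan kinase panel screen.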

| Structure (SMILES) | %Inh [1, 11] | %Inh [2, 11] | %Inh [3, 11] | %Inh [4] | %Inh [5, 11] | %Inh [6, 11] | %Inh [7, 11] | %Inh [8] | %Inh [9, 11] | %Inh [10] | %Inh [1, 12] | %Inh [2, 12] | %Inh [3, 12] | %Inh [5, 12] | %Inh [6, 12] | %Inh [7, 12] | %Inh [9, 12] |
| --- | --- | --- | --- | --- | --- | --- | --- | --- | --- | --- | --- | --- | --- | --- | --- | --- | --- |
| CCn1c(-c2ccccn2)nc2cnccc21 [SB-736398] | 32% | 5% | 0% | 1% | 0% | 7% | 0% | 2% | 0% | 3% |  |  |  |  |  |  |  |
| COc1ccccc1-c1ccc2c(NC(=O)C3CC3)n[nH]c2n1 [SB-711239] | 7% | 0% | 0% | 4% | 22% | 7% | 68% | 4% | 3% | 0% |  |  |  |  |  |  |  |
| O=C1NC(=O)C(N2CCc3ccccc32)=C1c1ccccc1Cl [SB-373598] | 2% | 0% | 1% | 3% | 6% | 0% | 69% | 2% | 3% | 0% |  |  |  |  |  |  |  |
| NC(=O)c1nnc2ccccc2c1N | 13% | 19% | 0% | 33% | 44% | 14% | 1% | 13% | 44% | 0% |  |  |  |  |  |  |  |
| O=C(Nc1n[nH]c2cc(-c3cccc(F)c3F)ccc12)C1CC1 [SB-733894] | 0% | 52% | 0% | 0% | 0% | 22% | 11% | 29% | 12% | 32% |  |  |  |  |  |  |  |
| COc1ccccc1CNC(=O)c1cc(C(=O)c2ccccc2C)c[nH]1 [GSK364507] | 0% | 4% | 0% | 0% | 0% | 11% | 16% | 1% | 0% | 0% |  |  |  |  |  |  |  |
| C[C@@H]1CCCCN1c1cc(-c2ccc3c(N)n[nH]c3c2)nc(N)n1 [GSK2258759] | 0% | 0% | 19% | 0% | 24% | 0% | 0% | 0% | 3% | 0% |  |  |  |  |  |  |  |
| Cc1cccc(-c2nc(C)cc(Nc3ccncc3)n2)n1 [GSK257997] | 22% | 0% | 0% | 0% | 0% | 1% | 4% | 0% | 6% | 0% |  |  |  |  |  |  |  |
| Cl.c1ccc(-c2n[nH]cc2-c2ccnc(-c3ccc(CN4CCOCC4)cc3)c2)nc1 [GW776245] | 22% | 0% | 0% | 13% | 49% | 0% | 0% | 0% | 0% | 0% |  |  |  |  |  |  |  |
| CC(C)(C)c1ccc(C(=O)Nc2cn3cc(Cl)ccc3n2)cc1 | 28% | 0% | 23% | 45% | 22% | 0% | 0% | 6% | 0% | 8% |  |  |  |  |  |  |  |
| Cc1c(O)cccc1Nc1ccnc2ccc(C(F)(F)F)cc12.Cl [GW466413] | 16% | 0% | 0% | 4% | 0% | 0% | 0% | 0% | 2% | 0% |  |  |  |  |  |  |  |
| CS(=O)(=O)c1ccc(-c2c(-c3ncn[nH]3)sc(N3CCOCC3)c2C#N)cc1 | 0% | 0% | 98% | 0% | 100% | 10% | 0% | 0% | 24% | 0% |  |  |  |  |  |  |  |
| Cn1ccc2ncnc(Oc3ccc(NC(=O)Nc4ccccc4)cc3)c21 | 0% | 12% | 0% | 0% | 0% | 0% | 0% | 7% | 28% | 1% |  |  |  |  |  |  |  |
| CSc1nn2c(=O)cc(N3CCOCC3)nc2n1Cc1cccc(C(F)(F)F)c1C [GSK2363608] |  |  |  | 0% |  |  |  | 0% |  | 0% | 0% and 5% | 0% and 16% | 10% and 0% | 3% and 0% | 3% and 10% | 1% and 2% | 6% and 4% |
| Cc1cccc(-c2cc(Nc3ccncc3)c3ccccc3n2)n1 [GSK223675] | 0% | 5% | 10% | 0% | 21% | 0% | 3% | 0% | 0% | 0% |  |  |  |  |  |  |  |
| CS(=O)(=O)c1ccc(-c2nc3n(c2-c2ccncc2)CCC3)cc1 [SKF-105942] | 5% | 15% | 0% | 0% | 9% | 17% | 5% | 0% | 10% | 0% |  |  |  |  |  |  |  |
| CN1C(=O)C(Nc2ccc(Cl)c(C(=O)O)c2)=C(c2ccc(Cl)cc2)C1=O [SB-404290] | 8% | 0% | 1% | 33% | 0% | 53% | 24% | 9% | 19% | 13% |  |  |  |  |  |  |  |

From PMC5540273 (PLoS ONE, 2017)
